Only some compounds are listed: those with a hit (about 2.9% of all), similar ones and a draw of the others.
S2 tox: viability counter-screen for ATXN expression inhibitors; 400,000 tested, 0.49% active; S2 cells (HEK-293 line with an ATXN2-luciferase reporter) viability, CellTiter-Fluor protease fluorescence, 24 h; Potency, µM (doses to about 56.7 µM), usual class: cytotoxic; further: nearly all actives have a fitted effect of over 40% in size
A549 viability: kills or reduces viability of A549 cells in Nrf2 counter-screen; 390,000 tested, 0.16% active; Potency, µM (series often up to 46 µM), without a hit: at the top dose activity change, negative = cytotoxicity, most hits filed as inhibitors; AID 504648; A549 ARE-Fluc cells, CellTiter-Fluor viability, 18-24 h; further: on the % scale 0 is the no-effect control and ±100 the full control effect
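A549 ARE_Fluc cells in 5% FBS OPTI-MEM were exposed to compounds in concentration-response for 18-24 h at 37 deg C. Viability was read by CellTiter-Fluor fluorescence (Ex 405/Em 525) after 30 min, before the luciferase read.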
Nrf2 activator: Nrf2 pathway activation | AREc32 ARE-luciferase reporter (MCF7-derived line), luminescence, 24 h | Potency, µM (doses to about 46.1 µM), without a hit: top-dose activation, actives largely listed as activators | 410,000 tested, 0.31% active | AID 624171; further: % of control where 0% means no effect; nearly all actives have a fitted effect of over 65% in size
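AREc32_Fluc, 1000 cells/well, OPTI-MEM + 5% FBS, o/n 37 deg C 5% CO2; 23 nL cpd by pin tool, 24 hr; Steady-Glo 30 min RT, luminescence.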
ATXN2 expr inh: ATXN2 expression inhibition. HEK-293 ATXN2-luciferase reporter, luminescence, 24 h. Potency, µM (series often up to 57 µM), for inactives: at the top dose activity change, negative = inhibition, actives largely listed as inhibitors. 360,000 tested, 0.72% active; further: on the % scale 0 is the no-effect control and ±100 the full control effect; nearly all actives have a fitted effect of over 55% in size
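qHTS (up to 57 uM final) was run with 24 h compound exposure of reporter cells at 37 °C. Each well was multiplexed: SteadyGlo luminescence measured ATXN2-luciferase expression after a fluorogenic Gly-Phe-AFC viability readout (25 uM final).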
Nrf2 inh: inhibitors of Nrf2 signaling | 360,000 tested, 2.1% active | Potency, µM (highest dose often 46 µM), for the others: at the top dose activity change, negative = inhibition, most hits filed as inhibitors | A549 ARE-Fluc reporter, luciferase luminescence, 18-24 h; further: on the % scale 0 is the no-effect control and ±100 the full control effect; nearly all actives have a fitted effect of over 60% in size
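A549 ARE_Fluc cells (5000/well, 5% FBS OPTI-MEM) pre-incubated 2 h, then treated with compounds 18-24 h at 37C/5% CO2 in concentration-response. CellTiter-Fluor viability read first; BugLite luciferase luminescence after 15 min at room temperature gives Nrf2 activity.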
Active calls of the source: *; ! = repeats disagree; [ ] = another dose, or the depositor's remark. The call rests on the fitted dose curve; in most records, active means well fitted curve in the direction sought with a large enough effect; inconclusive means small, poorly fitted or top-dose-only effect, or another doubt; inactive means no such curve, though single readings can be large; an effect the other way counts as inactive or inconclusive. Potency means the concentration at half of the fitted maximal effect.

Results for Cc1ccccc1-n1nc(C)c2cc(C(=O)N3CCN(S(=O)(=O)c4ccc(F)cc4)CC3)sc21 ?
S2 tox: inactive; A549 viability: -2%; Nrf2 activator: 0%; ATXN2 expr inh: -5%

How did C=CCc1cccc(C=Nc2c[nH]c(=O)[nH]c2=O)c1O do in these assays?
S2 tox: inactive; A549 viability: -16%; Nrf2 activator: 0%; ATXN2 expr inh: -9%; Nrf2 inh: -19%

Results for CCOc1ccc(-c2cc(CCCC(=O)NCCc3cc(OC)c(OC)c(OC)c3)no2)cc1 ?
S2 tox: inactive; A549 viability: -4%; Nrf2 activator: -1%; ATXN2 expr inh: inconclusive; Nrf2 inh: 15µM*

Results for N#C/C(=C\c1ccc([N+](=O)[O-])o1)c1nc2ccccc2[nH]1 ?
S2 tox: inactive; A549 viability: -3%; Nrf2 activator: inconclusive; ATXN2 expr inh: 13µM*; Nrf2 inh: inconclusive

What do the screens show for `CCC1C/C(=C\c2cccnc2)C(=O)/C(=C/c2cccnc2)C1` (configuration not stated)?
A549 viability: -15%; Nrf2 activator: 0%[9.22 µM]; ATXN2 expr inh: 14µM*; Nrf2 inh: inconclusive

What do the screens show for `Cc1ccc(S(=O)(=O)N(C)c2cccc3cccnc23)cc1`?
A549 viability: 6%; Nrf2 inh: -11%

What do the screens show for `CC1CCc2[nH]c3ccc(C(=O)N(C)CC(=O)Nc4ccc(F)cc4)cc3c2C1` (configuration not stated)?
S2 tox: inactive; A549 viability: -15%; Nrf2 activator: 2%; ATXN2 expr inh: -29%; Nrf2 inh: -29%

Results for Cn1c2ccccc2c(=O)c2ccc(NCc3ccc4c(c3)OCO4)cc21 ?
S2 tox: inactive; A549 viability: -31%; Nrf2 activator: 7%; ATXN2 expr inh: -29%; Nrf2 inh: 26µM*

How did Cc1csc2nc(NC(=O)c3ccccc3)sc(=O)c12 do in these assays?
S2 tox: inactive; A549 viability: -1%; Nrf2 activator: 3.2µM*; ATXN2 expr inh: 23%; Nrf2 inh: inconclusive

What do the screens show for `Cc1cccc(/C=C/C(=O)c2ccc(NC3=NCCCS3)cc2)c1`?
S2 tox: 10µM*; A549 viability: -14%; Nrf2 activator: -2%; Nrf2 inh: inconclusive

What do the screens show for `COc1ccc(NC(=O)C(Cl)=C(Cl)Cl)cn1`?
S2 tox: inactive; A549 viability: -3%; Nrf2 activator: inconclusive; ATXN2 expr inh: -17%; Nrf2 inh: -5%

How did CC(C)CC(N)c1csc(Nc2cc(Oc3ccccc3)ncn2)n1 (configuration not stated) do in these assays?
Nrf2 activator: -3%; ATXN2 expr inh: 25µM*

Results for CC(=O)Nc1nc(-c2ccccc2)nc(-c2ccccc2OC(C)=O)n1 ?
S2 tox: inactive; A549 viability: -25%; Nrf2 activator: 23%; ATXN2 expr inh: 4%; Nrf2 inh: 13µM*

Results for CC(=O)Nc1ccc(Nc2nc(C)c([N+](=O)[O-])c(Nc3ccccc3)n2)cc1 ?
S2 tox: inconclusive; A549 viability: inconclusive; Nrf2 activator: 3%; ATXN2 expr inh: inconclusive; Nrf2 inh: 16µM*

How did COc1ccc(-c2nnc(C)c3nocc23)cc1 do in these assays?
S2 tox: inactive; A549 viability: -2%; Nrf2 activator: 0%; Nrf2 inh: 1%

Results for O=C(COC(=O)c1cnc(Cl)c(Cl)c1)Nc1cccc(S(=O)(=O)N2CCOCC2)c1 ?
S2 tox: inactive; A549 viability: -4%; Nrf2 activator: 3%; ATXN2 expr inh: 3%; Nrf2 inh: 3%

What do the screens show for `N/C(=N\OC(=O)c1ccccc1Cl)c1ccncc1`?
S2 tox: inactive; A549 viability: -1%; Nrf2 activator: 8.9µM*; ATXN2 expr inh: 65%; Nrf2 inh: inconclusive

Results for CCOc1ccc(N2C(=O)c3n[nH]c(-c4cccs4)c3C2c2cccc(F)c2)cc1 (configuration not stated) ?
A549 viability: -22%; Nrf2 activator: -3%; ATXN2 expr inh: inconclusive; Nrf2 inh: inconclusive

How did NC(=S)NN=C1CSSC1 do in these assays?
S2 tox: inactive; Nrf2 activator: 10µM*

What do the screens show for `Cc1ccc(C(=O)NNC(=S)NC(=O)c2ccccc2)cc1`?
S2 tox: inactive; A549 viability: inconclusive; Nrf2 activator: 4%; ATXN2 expr inh: inconclusive; Nrf2 inh: 16µM*

Results for Cc1c(C(=O)N2CCCC(c3ccccc3)C2)sc2ncnc(NCCc3ccccn3)c12 (configuration not stated) ?
S2 tox: inactive

Results for COc1cc(CNC2CCCC2)cc(Cl)c1OCc1ccccc1F ?
A549 viability: -7%; Nrf2 activator: 3%; ATXN2 expr inh: 20µM*; Nrf2 inh: 9%

How did Cc1cccc(C(=O)N(CCc2ccccc2)Cc2ccccc2)c1[N+](=O)[O-] do in these assays?
S2 tox: inactive; A549 viability: inconclusive; Nrf2 activator: 0%; ATXN2 expr inh: inconclusive; Nrf2 inh: 21µM*

How did COc1ccc(NC(=O)N(C)[C@H]2C[C@H]3c4[nH]c5ccc(-c6cccc(C)c6)cc5c4CCN3C[C@H]2[C@H](C)O)cc1 do in these assays?
Nrf2 activator: -5%; ATXN2 expr inh: 25µM*

Results for O=C(CNC(=O)c1ccc(F)cc1)N/N=C/c1cc(Br)ccc1OC(=O)/C=C/c1ccco1 ?
S2 tox: inconclusive; A549 viability: -1%; Nrf2 activator: 1%; ATXN2 expr inh: 8.9µM*; Nrf2 inh: -26%

How did CCOC(=O)c1ccc(N2C(=O)c3[nH]nc(-c4ccc(C)cc4)c3C2c2ccc(O)cc2)cc1 (configuration not stated) do in these assays?
S2 tox: inconclusive; A549 viability: -25%; Nrf2 activator: -2%; ATXN2 expr inh: inconclusive; Nrf2 inh: 21µM*

Results for CCOC(=O)c1c(C)[nH]c(C=O)c1Cc1cccc(Cl)c1 ?
S2 tox: inactive; A549 viability: inconclusive; Nrf2 activator: 0%; ATXN2 expr inh: -2%; Nrf2 inh: 26µM*

How did Cn1c(=O)[nH]c(=O)c2c1nc([N+](=O)[O-])n2Cc1ccccc1 do in these assays?
S2 tox: 6µM*; A549 viability: inconclusive; Nrf2 activator: inconclusive; ATXN2 expr inh: inconclusive; Nrf2 inh: 23µM*

How did Cc1ccc(N=Nc2ccc(N)cc2C)c(S(N)(=O)=O)c1 do in these assays?
S2 tox: inconclusive; A549 viability: -11%; Nrf2 activator: 4%; ATXN2 expr inh: 24%; Nrf2 inh: 17%

Assay outcomes deposited in PubChem by National Center for Advancing Translational Sciences (NCATS).
